Screening results (PubChem BioAssay)
A selection: hits, their analogues and other compounds. The true share with any hit is near 7.9%.
HCV inh – inhibitors of hepatitis C virus infection. Huh7.5.1 HCVcc-Cre infection, luciferase reporter, 44 h. Potency, µM (highest dose often 41.8 µM), inactives show at the highest dose activity change, negative = inhibition, hits mostly inhibitors. 340,000 tested, 3.4% active; active = well fitted inhibition curve with a large enough effect; inconclusive = small, poorly fitted or top-dose-only effect, or another doubt; inactive = no such curve, though single readings can be large or run the other way; also: potency is read from the fitted curve at half-maximal effect
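Seed cells (1,000/well) for 4 h; treat with compound and infect with HCVcc-Cre, moi about 0.5. Incubate 44 h, then detect luciferase activity.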
Lassa entry inh – inhibitors of Lassa virus binding or cell entry; 300,000 tested, 1.2% active; Lassa virus pseudotype entry inhibition, cell reporter; Potency, µM (titrated, usually from 37.9 µM), for the others: at the top dose activity change, negative = inhibition, hits mostly inhibitors; calls by dose curve; tested in HEK293 cells; also: potency is read from the fitted curve at half-maximal effect; nearly all actives have a fitted effect of over 50% in size
MARV entry inh – inhibitors of Marburg virus binding or cell entry; Potency, µM (doses to about 37.8 µM), without a hit: at the top dose activity change, negative = inhibition, usual class: inhibitors; AID 540276; 300,000 tested, 1.8% active; Marburg virus pseudotyped entry inhibition, cell reporter; calls by dose curve; tested in HEK293 cells; also: potency is read from the fitted curve at half-maximal effect
HCMV antiviral – blocks human cytomegalovirus replication. 410,000 tested, 4.5% active. activity change, negative = inhibition, % at 57.5 µM. HFF cells, HCMV-luciferase reporter, 72 h; active compounds read low; in the data active = activity change below about -60%; inconclusive = no clear call, values can overlap the other calls; inactive = above about -39%
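Human foreskin fibroblasts infected with luciferase-reporter HCMV at MOI 1 PFU/cell, compounds at two doses. Luciferase measured 72 h post infection; normalized to buffer-only basal and Salinomycin (10uM) controls.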
FMDV inh – foot and mouth disease virus antiviral activity; FMDV antiviral cell-based qHTS; Potency, µM (highest dose often 57.9 µM), for inactives: top-dose activity change, negative = inhibition, actives largely listed as inhibitors; 410,000 tested, 1.2% active; AID 1159524; calls by dose curve; tested in HEK293T cells; also: read-out not given here; potency is read from the fitted curve at half-maximal effect; nearly all actives have a fitted effect of over 45% in size
* marks the source's active call; other numbers are inactive results; ! = not active in a repeat; [ ] = dose if it differs, or a comment. % is scaled to controls: 0 for no effect and ±100 for the full control effect.

For Cc1cc2cc(CCNC(=O)C(=O)c3c[nH]c4ccccc34)c(=O)[nH]c2cc1C the results were HCV inh -18%, Lassa entry inh 13µM*, MARV entry inh inconclusive, HCMV antiviral -14 and FMDV inh 1%.
Screening CC1CCCN(Cc2nc3c(c(=O)n(C)c(=O)n3C)n2Cc2ccc(Cl)cc2Cl)C1 (stereo not drawn) returned Lassa entry inh 9%[46.1 µM], MARV entry inh 2%[46.1 µM], HCMV antiviral 3 and FMDV inh -9%.
`Cc1c(Cl)cccc1NC(=S)NCCc1ccc(C(F)(F)F)cc1` gave HCV inh 11µM*, Lassa entry inh inconclusive, MARV entry inh 10µM*, HCMV antiviral -33 and FMDV inh -22%.
`CC(C)OCCCn1c(=S)[nH]c2ccc(N3CCOCC3)cc2c1=O` gave HCV inh inconclusive, Lassa entry inh 5.8µM*, MARV entry inh inconclusive, HCMV antiviral -22 and FMDV inh inconclusive.
`Cc1ccc(Oc2nc3c(C)cccn3c(=O)c2/C=C(\C#N)C(N)=O)cc1` gave HCV inh -19%, Lassa entry inh inconclusive, MARV entry inh -2%, HCMV antiviral 11 and FMDV inh 18µM*.
Screening CCCCn1c(N)c(N(CCC(C)C)C(=O)CSc2nc3ccccc3n2C)c(=O)[nH]c1=O returned HCV inh 10µM*, Lassa entry inh -1%, MARV entry inh 6%, HCMV antiviral -18 and FMDV inh -15%.
For Cc1ccc(NC(=O)CCCN2C(=O)c3cccc4cccc(c34)C2=O)cc1 the results were HCV inh inconclusive, Lassa entry inh inconclusive, MARV entry inh -20%, HCMV antiviral -73* and FMDV inh inconclusive.
For Cc1ccccc1OCCCn1c(CCNC(=O)C2CCCCC2)nc2ccccc21 the results were Lassa entry inh -28%[46.1 µM], MARV entry inh inconclusive, HCMV antiviral -14 and FMDV inh -28%.
`C/C(=N/Nc1ccc([N+](=O)[O-])cc1)c1ccc(C)cc1C` gave HCV inh inconclusive, Lassa entry inh -15%, MARV entry inh -46%, HCMV antiviral -63* and FMDV inh 16%.
Screening Cc1ccc(S(=O)(=O)CC(=O)N(CCCN2CCOCC2)c2nc3c(F)cccc3s2)cc1 returned HCV inh 2%, Lassa entry inh 16%, MARV entry inh 4%[46.1 µM], HCMV antiviral 17 and FMDV inh 6%.
O=C(OCCc1cc2ccccc2c(=O)o1)c1ccccc1C(F)(F)F was read as HCV inh 22µM*, HCMV antiviral -3 and FMDV inh -27%.
CCCCc1nc2c(c3c1C[C@H](C)OC3)CN(S(=O)(=O)c1ccc(C)cc1)CC2 was read as Lassa entry inh inconclusive and MARV entry inh 5%[14.2 µM].
`CCN(C(=O)c1cc(S(=O)(=O)N2CCOCC2)cn1C)c1ccc(OC)cc1` gave Lassa entry inh 22%[46.1 µM], HCMV antiviral -67* and FMDV inh -17%.
Screening Cc1ccc(NC2=Nc3ccccc3N3C2=Nc2c(c(C)nn2-c2ccccc2)C3c2ccc(O)c(O)c2)cc1 (stereo not drawn) returned HCV inh -72%, Lassa entry inh inconclusive, MARV entry inh inconclusive, HCMV antiviral -64* and FMDV inh 0%.
O=[N+]([O-])c1ccc(-c2ccc(S(=O)(=O)NCCN3CCCC3)cc2)cc1 was read as HCV inh 10µM*, Lassa entry inh inconclusive, MARV entry inh 18µM*, HCMV antiviral -71* and FMDV inh -24%.
Screening CCOC(=O)C1NNN2C3CCCCC3C(N(CC)CC)NC12 (stereo not drawn) returned MARV entry inh 18%[46.1 µM].
CCc1ccc(NC(=O)C2CCN(C(=O)N3CC(CC)Oc4ccccc43)CC2)cc1 (stereo not drawn) was read as Lassa entry inh -10%[46.1 µM], HCMV antiviral 64 and FMDV inh inconclusive.
Screening COc1ccccc1NS(=O)(=O)c1cccc(NC(=O)Nc2ccccc2)c1 returned HCV inh inconclusive, Lassa entry inh 15µM*, MARV entry inh inconclusive, HCMV antiviral inconclusive and FMDV inh inconclusive.
Screening CCOC(=O)c1ccc(N2C(=O)c3n[nH]c(-c4ccco4)c3C2c2ccc(F)cc2)cc1 (stereo not drawn) returned Lassa entry inh inconclusive, MARV entry inh inconclusive, HCMV antiviral -89* and FMDV inh inconclusive.
`Cc1ccc(CNC(=O)Cc2ccc(-c3ccccc3)cc2)cc1` gave HCV inh 14%, Lassa entry inh -30%, MARV entry inh inconclusive, HCMV antiviral -6 and FMDV inh 8%.
For O=C(Nc1ccccc1C(=O)OCc1cc(=O)n2ccsc2n1)c1ccc(Cl)cc1 the results were Lassa entry inh -14%[46.1 µM], HCMV antiviral 18 and FMDV inh -3%.
`Cc1nc2ccccn2c1-c1csc(Nc2cccc(C(=O)O)c2)n1` gave HCV inh 13%, Lassa entry inh 6%[46.1 µM], MARV entry inh -2%[46.1 µM], HCMV antiviral inconclusive and FMDV inh -19%.
Cc1cc(OC(C)C(=O)N(Cc2ccco2)Cc2ccccc2F)cc(C)c1Cl (stereo not drawn) was read as Lassa entry inh 3%[46.1 µM], MARV entry inh -13%[46.1 µM], HCMV antiviral -13 and FMDV inh -15%.
For COc1ccc(Cl)cc1NC(=O)c1ccco1 the results were HCV inh 11µM*, Lassa entry inh 0%, MARV entry inh 1%, HCMV antiviral -5 and FMDV inh -10%.
`Cc1cccc(C)c1NS(=O)(=O)c1ccc(NS(=O)(=O)c2ccc3c(c2)OCCO3)cc1` gave Lassa entry inh -19%[46.1 µM], MARV entry inh inconclusive, HCMV antiviral -23 and FMDV inh -13%.
COc1ccc(CCNC(=O)CSc2cc(=O)n(C)c3ccccc23)cc1OC was read as Lassa entry inh -11%[46.1 µM], MARV entry inh -8%[46.1 µM], HCMV antiviral 6 and FMDV inh -25%.
Cc1cccc(C)c1OCCn1c(C2CC(=O)N(Cc3ccc(F)cc3)C2)nc2ccccc21 (stereo not drawn) was read as Lassa entry inh inconclusive, MARV entry inh 3%[46.1 µM], HCMV antiviral -7 and FMDV inh inconclusive.
`Cc1nn(C)c(C)c1CCC(=O)NC1CC(C)(C)Cc2c1cnn2-c1ccccc1` (stereo not drawn) gave HCV inh -4%, Lassa entry inh 8%, MARV entry inh -1%, HCMV antiviral -69* and FMDV inh -7%.
COc1cccc(NC(=O)Cn2c(=O)n(-c3ccccc3)c(=O)c3ccc(C(=O)NCc4ccc5c(c4)OCO5)cc32)c1 was read as Lassa entry inh 3%[46.1 µM], MARV entry inh inconclusive, HCMV antiviral -40 and FMDV inh 21%.
`Cc1nnc2nc(-c3ccccc3)nc(-c3ccccc3)n12` gave HCV inh inconclusive, HCMV antiviral -80* and FMDV inh 9%.
`COc1ccc(OCc2nnc(SCC(=O)N3CCCc4ccccc43)n2-c2ccc(C)cc2)cc1` gave HCV inh 10µM*, Lassa entry inh inconclusive, MARV entry inh inconclusive, HCMV antiviral -9 and FMDV inh -15%.
For Cc1cc(OC(C)C(=O)Nc2cccc(-c3nc4ccccc4o3)c2)cc(C)c1Cl (stereo not drawn) the results were Lassa entry inh 12%[46.1 µM], MARV entry inh 1%[46.1 µM], HCMV antiviral 37 and FMDV inh -18%.
O=C(Cn1c(-c2ccccc2)c[n+]2ccsc12)c1ccc(Br)cc1 was read as HCV inh -5%, Lassa entry inh -1%, MARV entry inh -26%[46.1 µM], HCMV antiviral -74* and FMDV inh -12%.
For CCCCCCSc1cc(-c2nc3ccc(C)cn3c2NCc2ccccc2)ccc1OC the results were HCV inh -16%[8.37 µM], HCMV antiviral 54 and FMDV inh 40µM*!.
